Hit rate of the full screen: of about 360,000 compounds, about 780 (0.22%) were called active. Only a selection was taken, and actives are over-represented in it overall. Values without a mark were called inactive. No stated cut-off is given here; in the data, active means inhibition above about 8.5% (passing the limit was not always enough); inconclusive means no clear call, values can overlap the other calls.

This note sets out measurements from PubChem BioAssay AID588549 (Broad Institute, 2011).

This test relates to Mycobacterium tuberculosis FadD28 fatty-acid-AMP ligase. Kind of test: inhibitors of FadD28 bisubstrate probe binding, primary screen, biochemical, fluorescence polarization, single point (AID 588549). Particulars: at 12.5 µM, hits give high values. A general note: Fluorescence polarisation rises when a labelled molecule tumbles more slowly, as on binding a larger partner.
For `Cc1nnc(Nc2ccccc2F)s1`, the inhibition is -1.11%.

`O=C1c2ccccc2C2=Nc3ccccc3SC(c3ccccc3F)C12` (stereo unspecified): the inhibition was -4.89%.

Take `Cc1nn(C)c(Cl)c1CN1CCC(n2nccc2NC(=O)C2CCCC2)CC1`: the inhibition was 1.24%. In the case of `Cc1ccc(-c2csc(NCCc3nc4cc(Cl)c(Cl)cc4n3CCOCCO)n2)cc1`, the inhibition is -0.743%. For `CC1=CC2=NC(=O)CC(C)(C(=O)N(CC(=O)NC(C)(C)C)Cc3ccccc3)N2C=C1` (stereo unspecified) the value was 0.336%; for `COCCCn1c(-c2cccs2)nc2nc3ccccc3nc21`, -0.0615%; for `CCC(CC)c1nnc(NC(=O)c2nn(C)c(=O)c3ccccc23)s1`, -1.39%. Take `Cc1ccc(N(Cc2ccc(C(=O)Nc3ccccc3C(=O)NCc3ccco3)cc2)S(C)(=O)=O)cc1C`: the inhibition was -1.65%.

For the compound `COc1cc(-c2nnn(CC(=O)NCc3ccccc3)n2)cc(OC)c1OC`, the inhibition is 0.0025%. As to `CCOc1ccc(CCNC(=O)CN2C(=O)NC3(CCc4ccccc43)C2=O)cc1OCC` (stereo unspecified), the inhibition is -4.62%. The figure for `COc1cccc(OCC(O)CNC(=O)c2oc3c(C)c(C)ccc3c2C)c1` (stereo unspecified) is -2.55%; for `O=C(CSc1nc2ccccc2o1)N1CCN(c2ccc(Cl)cc2)CC1` it is 1.06%. Turning to `Cc1ccc(C(O)P(=O)(OC(C)C)c2ccc(N(C)C)cc2)cc1` (stereo unspecified), the inhibition was 0.612%. With `COCCCNC(NC(=O)c1ccc(OC)cc1)C(Cl)(Cl)Cl` (stereo unspecified), the inhibition was -3.52%.

Consider `COC(=O)C1CCN(C(=O)c2ccc3oc(Cc4ccc(Cl)cc4)nc3c2)CC1`, for which the inhibition is -0.812%. The figure for `Cn1c(=O)cc(SCC(=O)N2CCCC2)c2cc(Cl)ccc21` is -4.85%; for `COc1ccc(C(=O)Nc2ccnn2C2CCN(Cc3ccncc3)CC2)cc1` it is -2.54%; for `COC(=O)[C@H](C(C)C)n1c(C)c(C(C)=O)c(C(C)=O)c1C` it is -1.13%. For `COC(=O)C1(C)CC1(c1ccccc1)c1ccccc1` (stereo unspecified), the inhibition was -0.161%. Take `Cc1ccc(/C([O-])=C(/C(=S)NCc2ccco2)[n+]2ccccc2)cc1[N+](=O)[O-]`: the inhibition was 1.32%. For `CCN1CC(CN(C)Cc2nc(-c3ccc(Cl)cc3)no2)CC1=O` (stereo unspecified) the value was -0.366%; for `Cc1cc(-c2ccc(C)c(S(=O)(=O)NC(C)Cc3ccco3)c2)on1` (stereo unspecified), -1.87%; for `O=C1NC(=O)N(c2ccccc2)C(=O)/C1=C/c1ccc([N+](=O)[O-])s1`, 25.4% (active). As to `CC1CCN(C(=O)c2cc3nc(C4CC4)cc(C(F)(F)F)n3n2)CC1`, the inhibition is -2.25%. For `O=C(NCCc1ccco1)c1ccc(OCc2cn3ccccc3n2)cc1` the value was -3.83%; for `COc1ccc(C(=O)c2c(C)c(CCC#N)n3ccccc23)c(OC)c1`, -2.38%. For `CCCCn1c(N)c(N2CCOCC2)c(=O)n(CC(=O)NCCc2ccccc2)c1=O` the value was 0%. The figure for `Cc1ccc(C(c2sc3nc(C)nn3c2O)N2CCN(c3ccc(F)cc3)CC2)cc1` (stereo unspecified) is -3.79%; for `COC(=O)c1cc(Oc2ccc(S(=O)(=O)N3CCOCC3)cc2[N+](=O)[O-])cc(C(=O)OC)c1` it is 0.28%. With `COCCN(C(=O)c1ccccc1F)c1c(N)n(Cc2ccccc2)c(=O)[nH]c1=O`, the inhibition is -1.47%. The figure for `COc1cc(CCC(=O)Nc2ccncc2Cl)cc(OC)c1OC` is -0.965%; for `COc1cc(CCC(=O)N2CCN(c3ccccc3Cl)CC2)cc(OC)c1OC` it is 67.4% (active). For `CCn1nnc2cc(C(=O)Nc3ccc(C(=O)OC(C)C)cc3)ccc21` the value was -3.75%. As to `O=C(OCc1ccc([N+](=O)[O-])cc1)C1CC(=O)N(Cc2ccccc2Cl)C1` (stereo unspecified), the inhibition was -0.71%. The figure for `CCOc1c(Br)cc(/C=C2\C(=O)N(CCC#N)N=C2C)cc1OC` is -4.34%; for `N[C@@H](Cc1ccccc1)C(=O)N1CCC(C(=O)NCC(=O)Nc2ccc(F)cc2)CC1` it is 0.565%. Consider `CN(C)c1ccc(Nc2c3c4c(cccc4n(C)c2=O)C(=O)c2ccccc2-3)cc1`, for which the inhibition is -0.49%. In the case of `CC(=O)c1c(N2CCN(c3ccc(F)cc3)CC2)nc(=S)n(-c2ccccc2)c1C`, the inhibition is -1.67%. Take `C=CCSc1ccc(S(=O)(=O)N2CCN(C)CC2)cn1`: the inhibition was -0.339%.

For the compound `Cc1cc(C)c(C#N)c(SCC(=O)N(CC(C)C)C2CCS(=O)(=O)C2)n1` (stereo unspecified), the inhibition is -3.78%. For `CCN(CC(=O)NCc1cccs1)C(=O)c1cccc(S(=O)(=O)Nc2ccccc2OC)c1` the value was -3.38%. For `COc1ccc(SCc2noc(C(=O)NCC3CCCO3)c2C(=O)O)cc1` (stereo unspecified) the value was 0.0895%. For the compound `CNS(=O)(=O)c1cnccc1N1CCN(c2cccc(C)c2)CC1`, the inhibition was -0.922%.

On to `COc1ccc(C(=O)NCc2ccc(Cl)cc2)cc1S(=O)(=O)N1CCCC1`, for which the inhibition is 39.8% (active). For `N#Cc1ccc(C(=O)OCC(=O)NC(=O)NC2CCCCC2)cc1` the value was -1.55%. For the compound `O=S(=O)(NCC1OCCc2ccccc21)c1ccccc1` (stereo unspecified), the inhibition is -0.133%. On to `COCCN1Cc2cccc(C(=O)Nc3ccccc3OC)c2C1=O`, for which the inhibition was -3.48%. Turning to `COc1cccc(/C=C2\SC(=N)N(c3ccc(F)cc3)C2=O)c1`, the inhibition is -2.96%. As to `CCCC1C(c2ccccc2)C(C#N)(C#N)C2(C#N)CC1(N)NC2=O` (stereo unspecified), the inhibition is -0.503%. For `CN(C(=O)C1CCN(c2ncnc3c2nc2n3CCCCC2)CC1)C1CCCCC1` the value was -3.36%. The figure for `COc1cccc(C2CC(c3cccs3)=NN2C(=O)CSC2=NCCS2)c1OC` (stereo unspecified) is -1.77%; for `CCCS(=O)(=O)Nc1c(C(=O)O)[nH]c2ccccc12` it is 1.47%. The figure for `O=C(O)c1[nH]c2ccccc2c1C(c1cccc(O)c1)c1c(C(=O)O)[nH]c2ccccc12` is 28.9% (active); for `COc1ccccc1CNC(=O)c1ccc(Cl)c(S(=O)(=O)N2CCCC2)c1` it is 1.35%. Take `OCc1ccc(-c2ccccc2)c(-c2ccccc2)c1`: the inhibition is -0.325%. For `CCS(=O)(=O)Nc1ccc(C2=NN(S(=O)(=O)c3ccc(F)cc3)C(c3ccco3)C2)cc1` (stereo unspecified) the value was -3.77%.

Usually inhibition stands for the drop in the measured response relative to a control, in per cent.
